The target of test [1] is Thyrotropin receptor (Homo sapiens) (UniProt P16473). The test can be described thus: qHTS assay to identify small molecule agonists of the thyroid stimulating hormone receptor (TSHR) signaling pathway (AID 1224843; calls by dose curve; note: nearly all actives have a fitted effect of over 45% in size). The method in brief: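 HEK293/TSHR, 800 cells/well; cpd 30 min RT; add cAMP-d2 + anti-cAMP-cryptate, 1 h RT; fluorescence read on plate reader. 15-pt titration, n=3.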

The nature of test [2]: qHTS assay to identify small molecule agonists of the hypoxia (HIF-1) signaling pathway - cell viability counter screen (AID 1224844; calls by dose curve; note: nearly all actives have a fitted effect of over 50% in size; note: potency is the fitted concentration of half-maximal effect). A digest of the protocol:
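Viability counter screen: HRE-bla ME-180 cells plated 5 hrs before compound addition, treated 17 hrs at 37C and 5% CO2, then CellTiter-Glo added after the FRET reporter read; luminescence after 30 min.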
(In general: In qHTS, concentration-response curves come from the screen itself.)

A short description of test [3]: qHTS assay to identify small molecule agonists of H2AX (AID 1224845; active = well fitted activation curve with a large enough effect in the signal ratio in the repeat runs, not every such curve was filed as active; the % refers to the signal ratio). The method in brief: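 Wild-type CHO-K1 cells, plated overnight, exposed 3hr at 37C to 15 concentrations (0.76% DMSO final). Lysed, then HTRF anti-pH2AX (S139) cryptate and anti-H2AX-d2 antibodies, 24 hr room temperature; 665/620 nm emission read.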
Test [4] is described as follows: qHTS assay to identify small molecule agonists of the hypoxia (HIF-1) signaling pathway (AID 1224846; active = well fitted activation curve with a large enough effect in the signal ratio in the repeat runs, not every such curve was filed as active; the % refers to the signal ratio). The method in brief:
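Agonist mode reporter screen. ME-180 cells stably expressing bla under HRE control received test compounds in DMSO for 17 hrs (37C, 5% CO2), and beta-lactamase activity was then detected with the CCF4-AM FRET substrate.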

A short description of test [5]: qHTS assay to identify small molecule agonists of H2AX - cell viability counter screen (AID 1224847; calls by dose curve; note: top concentration of the series differs between compounds; nearly all actives have a fitted effect of over 30% in size). A digest of the protocol: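 We seed wild-type CHO-K1 cells overnight, treat them for 3 hr at 37C with compounds in 15-concentration series, and quantify remaining viability by CellTiter-Glo luminescence.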
A short description of test [6]: qHTS RealTime-Glo MT Cell Viability Assay in HEK293 cells - 32 hour (AID 1224868). Note: top concentration of the series differs between compounds; nearly all actives have a fitted effect of over 50% in size. A digest of the protocol:
(§1)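 Quantitative high-throughput screen of the Tox21 10K library in HEK293: cells and RealTime-Glo reagents plated together, compound added at 5 h, luminescence monitored through 40 h at 37 C.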

The nature of test [7]: A CellTox Green Cytotoxicity Assay to monitor cytotoxicity in HEK293 cells - 0 hour (AID 1224869). Note: nearly all actives have a fitted effect of over 50% in size. A digest of the protocol: (§2)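 Dead-cell fluorescence measured kinetically: asymmetric cyanine dye, HEK293, 600 cells/well, 5 h settle, 23 nL cpd/DMSO, 37 C, reads 0–40 h every 8 h.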
Test [8] can be described thus: qHTS RealTime-Glo MT Cell Viability Assay in HepG2 cells - 40 hour (AID 1224870). Note: nearly all actives have a fitted effect of over 50% in size. Note: potency is the fitted concentration of half-maximal effect. A digest of the protocol: (§3)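 HepG2 cells (600/well) mixed with RealTime-Glo MT reagent, settled 5 h at 37 C/5% CO2 before compound addition. Nonlytic NanoLuc luminescence from viable-cell prosubstrate reduction read repeatedly during 40 h treatment at 37 C.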
Test [9] in a line: A CellTox Green Cytotoxicity Assay to monitor cytotoxicity in HEK293 cells - 40 hour (AID 1224871). Note: nearly all actives have a fitted effect of over 45% in size. Note: potency is the fitted concentration of half-maximal effect. The method in brief: as §2
Test [10] is described as follows: qHTS RealTime-Glo MT Cell Viability Assay in HEK293 cells - 16 hour (AID 1224872). For activity change, negative = cytotoxicity: top concentration of the series differs between compounds. Note: nearly all actives have a fitted effect of over 50% in size. Note: potency is the fitted concentration of half-maximal effect. A digest of the protocol: as §1
Test [11] in a line: qHTS RealTime-Glo MT Cell Viability Assay in HepG2 cells - 8 hour (AID 1224873). Note: nearly all actives have a fitted effect of over 55% in size. Note: potency is the fitted concentration of half-maximal effect. A digest of the protocol: as §3
Test [12] can be described thus: qHTS RealTime-Glo MT Cell Viability Assay in HEK293 cells - 40 hour (AID 1224874). Note: nearly all actives have a fitted effect of over 50% in size. Note: potency is the fitted concentration of half-maximal effect. Particulars: RealTime-Glo luminescence; max response: stronger effect = lower value. The method in brief:
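600 HEK293 cells per well, dispensed already mixed with RealTime-Glo MT reagents. Compound dosing came 5 h later. The same wells were read for luminescence at 0, 8, 16, 24, 32 and 40 h of exposure at 37 C.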

The nature of test [13]: A CellTox Green Cytotoxicity Assay to monitor cytotoxicity in HEK293 cells - 24 hour (AID 1224875). Note: nearly all actives have a fitted effect of over 45% in size. Note: potency is the fitted concentration of half-maximal effect. The method in brief:
as §2

Test [14] in a line: A CellTox Green Cytotoxicity Assay to monitor cytotoxicity in HepG2 cells - 16 hour (AID 1224876). Note: nearly all actives have a fitted effect of over 45% in size. Note: potency is the fitted concentration of half-maximal effect. A digest of the protocol:
(§4)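 First, HepG2 cells (600/well) mixed with reagent were plated; second, after 5 h at 37 C they received compounds via pintool; third, fluorescence was measured at 0 h through 40 h at 8 h intervals.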

A short description of test [15]: qHTS RealTime-Glo MT Cell Viability Assay in HepG2 cells - 32 hour (AID 1224877). Note: nearly all actives have a fitted effect of over 55% in size. Note: potency is the fitted concentration of half-maximal effect. The method in brief:
(§5)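 Compound treatment began 5 h after plating HepG2 cells (600/well) with NanoLuc luciferase and prosubstrate. Plates stayed at 37 C for 40 h; luminescence was captured at six time points, 0 h through 40 h.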

Test [16] in a line: A CellTox Green Cytotoxicity Assay to monitor cytotoxicity in HepG2 cells - 24 hour (AID 1224878). Note: nearly all actives have a fitted effect of over 45% in size. Note: potency is the fitted concentration of half-maximal effect. A digest of the protocol: as §4
Test [17] in a line: A CellTox Green Cytotoxicity Assay to monitor cytotoxicity in HepG2 cells - 40 hour (AID 1224879). Note: nearly all actives have a fitted effect of over 40% in size. Note: potency is the fitted concentration of half-maximal effect. The method in brief: as §4
The nature of test [18]: qHTS assay to identify small molecule antagonists of the estrogen related receptor (ERR) signaling pathway from Tox21 library (AID 1224848). Note: nearly all actives have a fitted effect of over 50% in size. A digest of the protocol:
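Compounds dissolved in DMSO are pin-transferred onto ERR reporter cells (2,000 per well) that have settled for 6 h at 37 C. Plates then incubate 18 h at 37 C before ONE-Glo luciferase reagent and a luminescence read 30 min later.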

Test [19] in a line: qHTS RealTime-Glo MT Cell Viability Assay in HepG2 cells - 24 hour (AID 1224867). Note: nearly all actives have a fitted effect of over 50% in size. Note: potency is the fitted concentration of half-maximal effect. A digest of the protocol: as §5
The nature of test [20]: qHTS assay to identify small molecule agonists of the estrogen related receptor (ERR) signaling pathway from Tox21 library (AID 1224849; calls by dose curve; note: nearly all actives have a fitted effect of over 15% in size). As to conditions: ERR reporter cell line, ONE-Glo luciferase, 18 h; at 92.4 µM (top of the series) unless noted. The method in brief:
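Quantitative HTS in agonist format: NTP ERR cell line, compounds transferred in DMSO after 6 h plating, 18 h incubation at 37 C, ONE-Glo luminescence endpoint.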

Unmarked numbers belong to inactive results. Records with an inconclusive call do not appear. The source made the active and inactive calls. Unless noted, calls come from the whole dose curve; as a rule, active = well fitted curve in the direction sought with a large enough effect in the repeat runs; inconclusive = weak or mixed curves; inactive = no such curve, though single readings can be large; an effect the other way counts as inactive or inconclusive.
% is set by controls: 0 for no effect and ±100 for the full control effect.

Chain of Thyrotropin receptor (Homo sapiens) (P16473 whole entry, looked up): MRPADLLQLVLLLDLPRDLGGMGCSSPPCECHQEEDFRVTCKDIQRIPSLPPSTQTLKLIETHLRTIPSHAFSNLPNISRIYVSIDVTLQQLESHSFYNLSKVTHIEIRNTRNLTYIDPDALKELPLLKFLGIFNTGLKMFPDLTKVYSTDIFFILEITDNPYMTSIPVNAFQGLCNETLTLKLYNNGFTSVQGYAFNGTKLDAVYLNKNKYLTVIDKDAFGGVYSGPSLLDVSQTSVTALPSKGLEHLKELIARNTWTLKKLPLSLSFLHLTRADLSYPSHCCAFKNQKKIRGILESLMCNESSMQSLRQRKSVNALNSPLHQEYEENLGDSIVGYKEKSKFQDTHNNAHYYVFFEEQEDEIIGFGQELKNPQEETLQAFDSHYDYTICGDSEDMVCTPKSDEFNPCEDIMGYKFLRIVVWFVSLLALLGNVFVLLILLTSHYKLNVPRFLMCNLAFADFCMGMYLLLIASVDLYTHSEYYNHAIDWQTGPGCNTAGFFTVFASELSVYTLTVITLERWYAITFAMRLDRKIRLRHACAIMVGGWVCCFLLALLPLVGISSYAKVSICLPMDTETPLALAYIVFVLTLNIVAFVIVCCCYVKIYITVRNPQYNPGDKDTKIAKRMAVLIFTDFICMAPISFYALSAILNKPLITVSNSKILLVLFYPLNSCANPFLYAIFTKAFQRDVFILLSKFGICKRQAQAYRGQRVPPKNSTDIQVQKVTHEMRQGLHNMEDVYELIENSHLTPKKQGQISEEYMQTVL

Take `CCC(=O)OCc1ccc(OC)cc1`: the Potency entry in test [1], in test [2], in test [3], in test [5], in test [6] and in test [7] was “inactive” throughout. Besides, the Potency entry in [8], in [9], in test [10], in test [11], in test [13] and in test [14] was “inactive” throughout. In addition, the Potency entry in test [15], in test [16] and in test [17] was “inactive” throughout. Further, the compound was called inactive in test [4]. The max response in test [12] was 0.878%.
Take `O=C(O)CCS`: the Potency result in test [1], in [2], in [3], in [5], in test [18] and in test [19] was “inactive” each time. Besides, the Potency entry in test [6], in test [7], in [8], in [10], in [11] and in [13] was “inactive” each time. For the same compound, the Potency entry in test [14], in [15], in test [16] and in [17] was “inactive” throughout. The max response in test [12] was 7.66%.
`CC(C)(C)CCCCCCOC(=O)c1ccccc1C(=O)OCCCCCCC(C)(C)C`: the Potency entry in test [1], in test [2], in test [3], in test [18], in [19] and in [6] was “inactive” throughout. Moreover, the Potency entry in [7], in [8], in [10], in test [11], in test [13] and in test [14] was “inactive” each time. The Potency result in test [15], in [16] and in [17] was “inactive” each time. The call in test [4] was inactive. Further, in [20], the activity change, positive = activation is -3.55%. Moreover, in test [12], the max response is 7.13%.
Take `CCCCCCCCCCCCCCN(C)C`: the activation in [1] was 2.75% [at 19 µM]; in [4] it was -0.0233% [at 15.8 µM]. Moreover, the activity change, negative = cytotoxicity was -7.12% [at 15.8 µM] in test [2] and 1.14% [at 15.8 µM] in test [19]. Further, in [3], the activation (H2AX phosphorylation) is 0.821% [at 31.6 µM]. Also, the activity change, negative = cytotoxic in test [6] is -30.2% [at 15.8 µM]; in [8], 10.3% [at 15.8 µM]; in test [15] it was 5.76% [at 15.8 µM]. In addition, the cytotoxicity in test [7] is -21.7% [at 15.8 µM]; in test [16], -3.33% [at 15.8 µM]. Besides, the cytotoxicity increase is -34.7% [at 15.8 µM] in test [9], -1.78% [at 15.8 µM] in test [14] and -7.14% [at 15.8 µM] in test [17]. Besides, the viability change, negative = cytotoxic in [11] is -0.602% [at 15.8 µM]. Besides, in [12], the max response is -29.2%. Besides, the activity change in [13] is -31.5% [at 15.8 µM, stronger effect = higher value].
Take `CCN(CC)C(=O)N1CCN(C)CC1`: the Potency result in [1], in test [2], in test [3], in test [5], in test [18] and in [19] was “inactive” each time. Besides, the Potency entry in test [6], in test [7], in test [8], in test [9], in [10] and in test [11] was “inactive” in each case. For the same compound, the Potency entry in [13], in [14], in [15], in test [16] and in [17] was “inactive” each time. In addition, in test [20], the activity change, positive = activation is 6.11% [at 42.5 µM]. Also, the max response in [12] is 4.18%.
Take `O[C@@H](CNC[C@H](O)[C@H]1CCc2cc(F)ccc2O1)[C@@H]1CCc2cc(F)ccc2O1`: the Potency result in test [1], in test [3] and in [7] was “inactive” throughout. Further, the Potency in test [2] is 23.9 µM (active); in test [19], 16.9 µM (active); in [8], 15.1 µM (active); in [9] it was 26.8 µM (active); in [10] it was 19 µM (active); in test [11], 21.3 µM (active). Moreover, the Potency in [12] was 19 µM (active); in test [13], 26.8 µM (active); in test [14] it was 16.9 µM (active); in [15] it was 15.1 µM (active); in [16], 10.7 µM (active); in test [17], 10.7 µM (active). For the same compound, in test [4], the result was inactive. Besides, the activity change, positive = activation in test [20] was -67.5% [at 42.5 µM].
Take `O=C(NS(=O)(=O)/C=C/c1ccccc1)c1ccc(F)cc1Cl`: the Potency entry in test [1], in [2], in test [3], in test [18], in test [7] and in test [8] was “inactive” each time. For the same compound, the Potency entry in test [9], in test [10], in test [11], in test [13] and in test [15] was “inactive” throughout. Further, the outcome in test [4] was inactive. The Potency in [16] and in [17] was 54.9 µM (active) each time.

(Values after PubChem BioAssay (Tox21).)
